Experimental data: PubChem BioAssay (NCATS)
Records with an inconclusive call do not appear. Where a call stands in place of a potency, no number is given. Unmarked numbers belong to inactive results. Active and inactive are the calls of the source. Calls follow the shape of the dose curve; as a rule, active = well fitted inhibition curve with a large enough effect; inconclusive = small, poorly fitted or top-dose-only effect; inactive = flat fitted curve, though single readings scatter.

Columns and labels:
[1] = qHTS profiling for inhibitors of Plasmodium falciparum proliferation (AID 504749); as to all read-outs here: nearly all actives have a fitted effect of over 60% in size; conditions: P. falciparum in erythrocytes, SYBR Green DNA, 72 h; for activity, negative = inhibition: at 28.7 µM (top of the series)
Summary of the method: (§1)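 Infected RBCs, 0.3% parasitemia/2.5% Hct final; cpd 72 h, 37 C, 5% CO2; lysis buffer with saponin/triton/SYBR Green I, o/n RT dark; FI 485/535; norm. to artemisinin (0.29 uM) and DMSO.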

3D7 = test: as above; conditions: P. falciparum in erythrocytes, SYBR Green DNA, 72 h; series mostly up to 28.7 µM
Summary of the method: as §1

7G8 = test: as above; conditions: P. falciparum in erythrocytes, SYBR Green DNA, 72 h; series mostly up to 28.7 µM
Summary of the method: as §1

AA1029 = test: as above; conditions: P. falciparum in erythrocytes, SYBR Green DNA, 72 h; series mostly up to 28.7 µM
Summary of the method: as §1

AS120 = test: as above; conditions: P. falciparum in erythrocytes, SYBR Green DNA, 72 h; series mostly up to 28.7 µM
Summary of the method: as §1

ATS189 = test: as above; conditions: P. falciparum in erythrocytes, SYBR Green DNA, 72 h; series mostly up to 28.7 µM
Summary of the method: as §1

ATS95 = test: as above; conditions: P. falciparum in erythrocytes, SYBR Green DNA, 72 h; series mostly up to 28.7 µM
Summary of the method: as §1

C2A = test: as above; conditions: P. falciparum in erythrocytes, SYBR Green DNA, 72 h; series mostly up to 28.7 µM
Summary of the method: as §1

CP185 = test: as above; conditions: P. falciparum in erythrocytes, SYBR Green DNA, 72 h; series mostly up to 28.7 µM
Summary of the method: as §1

CP191 = test: as above; conditions: P. falciparum in erythrocytes, SYBR Green DNA, 72 h; series mostly up to 28.7 µM
Summary of the method: as §1

CP192 = test: as above; conditions: P. falciparum in erythrocytes, SYBR Green DNA, 72 h; series mostly up to 28.7 µM
Summary of the method: as §1

CP194 = test: as above; conditions: P. falciparum in erythrocytes, SYBR Green DNA, 72 h; series mostly up to 28.7 µM
Summary of the method: as §1

CP201 = test: as above; conditions: P. falciparum in erythrocytes, SYBR Green DNA, 72 h; series mostly up to 28.7 µM
Summary of the method: as §1

CP211 = test: as above; conditions: P. falciparum in erythrocytes, SYBR Green DNA, 72 h; series mostly up to 28.7 µM
Summary of the method: as §1

CP215 = test: as above; conditions: P. falciparum in erythrocytes, SYBR Green DNA, 72 h; series mostly up to 28.7 µM
Summary of the method: as §1

CP217 = test: as above; conditions: P. falciparum in erythrocytes, SYBR Green DNA, 72 h; series mostly up to 28.7 µM
Summary of the method: as §1

CP237 = test: as above; conditions: P. falciparum in erythrocytes, SYBR Green DNA, 72 h; series mostly up to 28.7 µM
Summary of the method: as §1

CP238 = test: as above; conditions: P. falciparum in erythrocytes, SYBR Green DNA, 72 h; series mostly up to 28.7 µM
Summary of the method: as §1

CP247 = test: as above; conditions: P. falciparum in erythrocytes, SYBR Green DNA, 72 h; series mostly up to 28.7 µM
Summary of the method: as §1

CP203 = test: as above; conditions: P. falciparum in erythrocytes, SYBR Green DNA, 72 h; series mostly up to 28.7 µM
Summary of the method: as §1
Potency is read from the fitted curve at half-maximal effect.

COC(=O)[C@H]1[C@H]2C[C@@H]3c4[nH]c5cc(OC)ccc5c4CCN3C[C@H]2C[C@@H](OC(=O)c2cc(OC)c(OC)c(OC)c2)[C@@H]1OC
Potency ([1]; parasite line A): 11.2 µM (active)
Potency ([1]; parasite line B): 11.2 µM (active)
Potency (3D7): 8.91 µM (active)
Potency (7G8): 1.41 µM (active)
Potency (AA1029): 8.91 µM (active)
Potency (AS120): 4.47 µM (active)
Potency (ATS189): 11.2 µM (active)
Potency (ATS95): 11.2 µM (active)
Potency (C2A): 11.2 µM (active)
Potency (CP185): 7.94 µM (active)
Potency (CP191): 8.91 µM (active)
Potency (CP192): 13.5 µM (active)
Potency (CP194): 9.53 µM (active)
Potency (CP201): 12 µM (active)
Potency (CP211): 6.75 µM (active)
Potency (CP215): 9.53 µM (active)
Potency (CP217): 11.2 µM (active)
Potency (CP237): 11.2 µM (active)
Potency (CP238): 11.2 µM (active)
Potency (CP247): 11.2 µM (active)

C[C@H](CS)C(=O)N1CCC[C@H]1C(=O)O
activity, negative = inhibition ([1]; parasite line A): -25.9%
activity, negative = inhibition ([1]; parasite line B): 10.2%
Potency (3D7): inactive
Potency (7G8): inactive
Potency (AA1029): inactive
Potency (AS120): inactive
Potency (ATS189): inactive
Potency (ATS95): inactive
Potency (C2A): inactive
Potency (CP185): inactive
Potency (CP191): inactive
Potency (CP194): inactive
Potency (CP201): inactive
Potency (CP203): inactive
Potency (CP215): inactive
Potency (CP217): inactive
Potency (CP237): inactive
Potency (CP238): inactive
Potency (CP247): inactive

CN(C)CC/C=C1\c2ccccc2COc2ccccc21
activity, negative = inhibition ([1]; parasite line A): 0.213%
activity, negative = inhibition ([1]; parasite line B): 6.5%
Potency (3D7): inactive
Potency (7G8): 12.6 µM (active)
Potency (AA1029): 8.91 µM (active)
Potency (CP191): inactive
Potency (CP192): inactive

O=c1[nH]c(=O)n([C@H]2C[C@H](O)[C@@H](CO)O2)cc1Br
activity, negative = inhibition ([1]; parasite line A): -7.76%
activity, negative = inhibition ([1]; parasite line B): -6.27%
Potency (3D7): inactive
Potency (7G8): inactive
Potency (AA1029): inactive
Potency (AS120): inactive
Potency (ATS189): inactive
Potency (ATS95): inactive
Potency (C2A): inactive
Potency (CP185): inactive
Potency (CP191): inactive
Potency (CP192): inactive
Potency (CP194): inactive
Potency (CP201): inactive
Potency (CP211): inactive
Potency (CP215): inactive
Potency (CP217): inactive
Potency (CP237): inactive
Potency (CP238): inactive
Potency (CP247): inactive

CCCOc1ccccc1-c1nc2n[nH]nc2c(=O)[nH]1
activity, negative = inhibition ([1]; parasite line A): -3.13%
activity, negative = inhibition ([1]; parasite line B): 3.38%
Potency (3D7): inactive
Potency (7G8): inactive
Potency (AA1029): inactive
Potency (AS120): inactive
Potency (ATS189): inactive
Potency (ATS95): inactive
Potency (C2A): inactive
Potency (CP185): inactive
Potency (CP191): inactive
Potency (CP192): inactive
Potency (CP194): inactive
Potency (CP201): inactive
Potency (CP211): inactive
Potency (CP215): inactive
Potency (CP217): inactive
Potency (CP237): inactive
Potency (CP238): inactive
Potency (CP247): inactive

C[C@]12CCC(=O)C=C1CC[C@@H]1[C@@H]2CC[C@@]2(C)[C@H]1CC[C@]2(O)C(=O)CO
activity, negative = inhibition ([1]; parasite line A): -9.28%
activity, negative = inhibition ([1]; parasite line B): 20.5%
Potency (3D7): inactive
Potency (AA1029): inactive
Potency (AS120): inactive
Potency (ATS189): inactive
Potency (ATS95): inactive
Potency (C2A): inactive
Potency (CP185): inactive
Potency (CP191): inactive
Potency (CP192): inactive
Potency (CP194): inactive
Potency (CP201): inactive
Potency (CP203): inactive
Potency (CP211): inactive
Potency (CP215): inactive
Potency (CP217): inactive
Potency (CP237): inactive
Potency (CP238): inactive
Potency (CP247): inactive
